CYP2C9 inhib = inhibitors of human CYP2C9. CYP2C9 Supersomes, luciferin-H conversion, luminescence. inhibition, % at 5 µM. actives 20% (n = 96,000);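 active means blocking of liver enzyme CYP2C9 beyond about 50% at 5 µM, limit read from the data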
Target sequence (P11712 whole entry, looked up): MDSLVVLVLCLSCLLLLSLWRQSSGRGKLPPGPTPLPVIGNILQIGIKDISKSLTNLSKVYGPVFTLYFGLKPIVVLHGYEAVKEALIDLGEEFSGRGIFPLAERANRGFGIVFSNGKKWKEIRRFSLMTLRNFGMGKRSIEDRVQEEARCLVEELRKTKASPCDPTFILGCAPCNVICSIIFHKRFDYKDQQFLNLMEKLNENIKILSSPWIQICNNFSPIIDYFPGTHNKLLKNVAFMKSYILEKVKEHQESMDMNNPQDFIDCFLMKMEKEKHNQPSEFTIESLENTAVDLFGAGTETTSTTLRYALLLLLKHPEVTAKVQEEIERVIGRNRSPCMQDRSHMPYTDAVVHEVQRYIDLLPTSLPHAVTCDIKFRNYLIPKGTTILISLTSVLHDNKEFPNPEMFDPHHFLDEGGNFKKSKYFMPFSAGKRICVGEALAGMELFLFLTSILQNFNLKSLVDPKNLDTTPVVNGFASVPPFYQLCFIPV
CYP2C9 activ = increases human cytochrome P450 2C9 activity; P11712; recombinant CYP2C9, luciferin-H conversion, luminescence; active compounds read high; factor 1 = untreated enzyme, 0 = blocked; activation factor at 5 µM; actives 1.4% (n = 96,000); AID 1024;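 active means activation factor of 2 or more for CYP2C9 at a 5 µM dose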;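 further: 0 = sulfaphenazole-blocked wells and 1 = vehicle-only wells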
MRP reversal = MRP-mediated drug resistance reversal; differential viability (reversal), % at 10 µM; actives 0.04% (n = 85,000); H69AR cells + 2 uM doxorubicin, CellTiter-Glo, 72 h;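 active means viability drop by adding the cancer drug above about 55%, with treated viability meeting a 40% cutoff, limit read from the data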;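 further: viability without doxorubicin minus viability with 2 µM doxorubicin for each compound; larger differential means the compound sensitizes cells more to doxorubicin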
MRP-1 activ = activates MRP-1. H69AR cells + doxorubicin, viability rescue, CellTiter-Glo. viability increase, % at 10 µM. actives 0.61% (n = 140,000);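 active means viability gain under doxorubicin at or above a set limit, the compound median plus 3 SD, cut at about 4.7% in these data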;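 further: MRP-1 overexpressing cells given doxorubicin 25 µM after compound pretreatment; 18-22 h compound pretreatment then 72 h with doxorubicin before readout; 0% = doxorubicin-only wells and 100% = vehicle-treated cells without doxorubicin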
CYP2C19 inh = human CYP2C19 inhibition | AID 778 | inhibition, % at 5 µM | CYP2C19 Supersomes, luciferin-H EGE luminescence, 30 min | actives 21% (n = 96,000) | P33261;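 active means CYP2C19 inhibition above a set limit at 5 µM in the primary screen, cut at about 50% in these data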;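 further: plate controls were negative control wells for no effect and 2.5 mM tranylcypromine positive control for full effect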
CYP2C19 activ = activators of human cytochrome P450 2C19; P33261; recombinant CYP2C19, luciferin-H EGE luminescence; active compounds read high; 0 = fully inhibited enzyme, 1 = untreated enzyme; activation factor at 5 µM; 96,000 tested, under 10 active; AID 1025;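 active means activation factor of at least 2 at 5 µM in the primary screen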;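 further: 0 = wells with 2.5 mM tranylcypromine and 1 = vehicle-only wells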
* hit, by the source's call. This is a sample that favours compounds with a hit; in the whole collection about 21% have one here.

Screening CCOC(=O)c1nnc(-c2ccccc2)nc1Sc1ccccc1Cl returned CYP2C9 inhib 53.5*, CYP2C9 activ 0.5, MRP reversal 0.1, MRP-1 activ -1.6, CYP2C19 inh 20.0 and CYP2C19 activ 0.8.
Screening N#Cc1nc(Cc2ccccc2)oc1NCCCn1ccnc1 returned CYP2C9 inhib 76.7*, CYP2C9 activ 0.2, MRP reversal 5.4, MRP-1 activ -0.8, CYP2C19 inh 91.5* and CYP2C19 activ 0.1.
`O=C(CN(C(=O)c1ccccc1Cl)C1CCCCC1)Nc1ccc(Cl)c([N+](=O)[O-])c1` gave CYP2C9 inhib 75.2*, CYP2C9 activ 0.2, MRP-1 activ -4.3, CYP2C19 inh 25.1 and CYP2C19 activ 0.7.
Screening Clc1ccccc1-c1nc(N/N=C/c2cccnc2)c2ccccc2n1 returned CYP2C9 inhib 69.1*, CYP2C9 activ 0.3, MRP reversal 8.7, MRP-1 activ -3.5, CYP2C19 inh 41.2 and CYP2C19 activ 0.6.
`O=S(=O)(c1ccccc1)N1CCN(Cc2ccccc2C(F)(F)F)CC1` gave CYP2C9 inhib 82.6*, CYP2C9 activ 0.2, MRP reversal 28.5, MRP-1 activ 0.3, CYP2C19 inh 93.8* and CYP2C19 activ 0.1.
For CC(C)CNC(=O)CC(=O)N/N=C/c1ccc(F)cc1 the results were MRP-1 activ -0.1.
CC(=O)c1cccc(NC(=O)C2CC(c3ccc(F)cc3)=NO2)c1 (stereo not given) was read as CYP2C9 inhib 28.4, CYP2C9 activ 0.7, MRP reversal -8.8, MRP-1 activ -0.6, CYP2C19 inh 67.8* and CYP2C19 activ 0.3.
CCNc1nc(NCC)nc(OCCOC(=O)c2ccccc2)n1 was read as CYP2C9 inhib 27.7, CYP2C9 activ 0.7, MRP reversal 2.9, MRP-1 activ -0.6, CYP2C19 inh 50.6* and CYP2C19 activ 0.5.
C#CCOCCOCCOCCNc1nc(N2CCN(C(=O)[C@H]([C@@H](C)O)n3cc(CCCCN)nn3)CC2)nc(N2CCN(C(=O)[C@H](Cc3ccc(O)cc3)n3cc(CCO)nn3)CC2)n1 was read as MRP-1 activ -0.2.
Cc1ccc(-c2nnn(CC(=O)N(c3ccccc3F)C(C(=O)NCC3CCCO3)c3c[nH]c4ccccc34)n2)cc1 (stereo not given) was read as CYP2C9 inhib 75.3*, CYP2C9 activ 0.2, MRP-1 activ 8.2*, CYP2C19 inh 35.8 and CYP2C19 activ 0.6.
`CCCOc1ccc(C(C(=O)OCCN(CC)CC)c2ccccc2)cc1` (stereo not given) gave CYP2C9 inhib 11.4, CYP2C9 activ 0.9, MRP reversal 6.0, MRP-1 activ -0.2, CYP2C19 inh 0.3 and CYP2C19 activ 1.
For O=S(=O)(NCc1csc(-c2cccnc2)n1)c1ccc2c(c1)OCCO2 the results were CYP2C9 inhib 21.5, CYP2C9 activ 0.8, MRP reversal -6.7, MRP-1 activ -2.8, CYP2C19 inh 57.1* and CYP2C19 activ 0.4.
Screening COc1ccc2nc(NC(=O)c3cccc(S(=O)(=O)N4CCOCC4)c3)sc2c1 returned CYP2C9 inhib 34.3, CYP2C9 activ 0.7, MRP reversal -20.9, MRP-1 activ -5.1, CYP2C19 inh 30.5 and CYP2C19 activ 0.7.
`CN(C)CCCOC(=O)Cc1ccc(Cl)cc1` gave CYP2C9 inhib 25.7, CYP2C9 activ 0.7, MRP reversal 2.6, MRP-1 activ 0.1, CYP2C19 inh 69.3* and CYP2C19 activ 0.3.
Screening Cc1cccc(NC(=O)CN(C)S(=O)(=O)c2cccs2)c1 returned CYP2C9 inhib 37.9, CYP2C9 activ 0.6, MRP reversal 13.8, MRP-1 activ 0.0, CYP2C19 inh 79.8* and CYP2C19 activ 0.2.
For CN(C)S(=O)(=O)c1ccc(NC(=O)CNc2cc(S(=O)(=O)N3CCCC3)ccc2OCC(F)(F)F)cc1 the results were MRP-1 activ -2.8.
For CN/S(=N/S(=O)(=O)c1ccccc1)c1ccc(C)cc1 (stereo not given) the results were CYP2C9 inhib 25.7, CYP2C9 activ 0.7, MRP reversal 21.6, MRP-1 activ -0.5, CYP2C19 inh 76.0* and CYP2C19 activ 0.2.
`Cc1ccc(N(Cc2cc3cc(C)ccc3[nH]c2=O)C(=O)c2cccs2)cc1` gave MRP-1 activ 0.0.
`COc1ccc(N(C(=O)c2ccc(F)cc2)C2=CC3CCC(C2)N3C)cc1` (stereo not given) gave CYP2C9 inhib 12.1, CYP2C9 activ 0.9, MRP reversal 12.9, MRP-1 activ -0.3, CYP2C19 inh -35.3 and CYP2C19 activ 1.4.
Screening CCCOc1ccc(S(=O)(=O)n2cc(Br)c(=O)[nH]c2=O)cc1 returned CYP2C9 inhib 97.9*, CYP2C9 activ 0, MRP reversal 11.4, MRP-1 activ -0.9, CYP2C19 inh 26.6 and CYP2C19 activ 0.7.
For COc1ccc(NC(=O)CCc2nc(-c3ccccc3F)no2)cc1 the results were CYP2C9 inhib 68.6*, CYP2C9 activ 0.3, MRP reversal -4.5, MRP-1 activ -3.1, CYP2C19 inh 77.9* and CYP2C19 activ 0.2.
For COc1cccc(CN2CCC(N(CCc3ccccc3)Cc3ccccc3)CC2)c1OC the results were MRP-1 activ -3.5.
Cc1ccc(N2C(=O)c3ccc(C(=O)N4CCN(c5ccccc5F)CC4)cc3C2=O)cc1 was read as CYP2C9 inhib 6.0, CYP2C9 activ 0.9, MRP reversal 11.9, MRP-1 activ -1.3, CYP2C19 inh 8.9 and CYP2C19 activ 0.9.
Screening O=C(CN(Cc1ccc2c(c1)OCO2)C(=O)CSc1nc2ccccc2o1)NC1CCCCC1 returned CYP2C9 inhib 96.0*, CYP2C9 activ 0, MRP reversal -47.6, MRP-1 activ -1.6, CYP2C19 inh 97.5* and CYP2C19 activ 0.
`Cn1c(SCC(=O)c2ccccc2)nnc1C1CC1` gave CYP2C9 inhib 0.3, CYP2C9 activ 1, MRP reversal 4.9, MRP-1 activ -1.4, CYP2C19 inh 50.0* and CYP2C19 activ 0.5.
For Nc1nc(NCc2ccccc2)nc(Nc2cccc(F)c2)c1[N+](=O)[O-] the results were MRP-1 activ -1.5, CYP2C19 inh -6.0 and CYP2C19 activ 1.1.
`CN(C)c1oc(COc2ccc(F)cc2)nc1C#N` gave MRP-1 activ 3.7.
`CCCOc1cccc(C2/C(=C(/O)c3ccncc3)C(=O)C(=O)N2CCCN(C)C)c1` (stereo not given) gave CYP2C9 inhib -6.3, CYP2C9 activ 1.1, MRP reversal -4.5, CYP2C19 inh 7.1 and CYP2C19 activ 0.9.
For NS(=O)(=O)c1ccc(NC(=S)Nc2cc(Cl)c(Cl)cc2Cl)cc1 the results were MRP-1 activ -0.9.
Screening S=C(NCCN1CCOCC1)Nc1ccc(Br)cc1 returned MRP-1 activ -2.5.
O=C(Oc1c(Cl)cc(Cl)c2cccnc12)N1CCCCC1 was read as CYP2C9 inhib 54.2*, CYP2C9 activ 0.5, MRP reversal 12.7, MRP-1 activ -1.7, CYP2C19 inh 64.5* and CYP2C19 activ 0.4.
For O=C(CCC(=O)c1ccc(F)cc1)OC1CCOC1=O (stereo not given) the results were CYP2C9 inhib -15.6, CYP2C9 activ 1.2, MRP reversal -0.8, MRP-1 activ -3.0, CYP2C19 inh 78.3* and CYP2C19 activ 0.2.
`CSc1cccc(NC(=O)C2CCN(S(C)(=O)=O)CC2)c1` gave CYP2C9 inhib -4.5, CYP2C9 activ 1, MRP reversal 47.4, MRP-1 activ -3.2, CYP2C19 inh 2.8 and CYP2C19 activ 1.
